Laboratory results: the supplement of paper PMC13094657
Counter-ions that a name gives are not always drawn. ± gives the standard deviation of the averaged measurements.

system: MDA-MB-231; assay: kynurenine production, fold change vs DMSO IFNg/TNF control; higher = more kynurenine produced (less inhibition); details: pre-treatment time: 18 h then 24 h IFNg/TNF
Method in brief: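 Fold change over cytokine-stimulated vehicle wells on the same plate is the measure used for kynurenine production, averaged across duplicate plates in the first screening round. MDA-MB-231 cells, seeded 24 h beforehand at 7 × 10^4/well in 96-well plates, were pre-treated 18 h with each natural product in 0.1% DMSO and stimulated 24 h at 37°C with IFNγ (1 U/ml) and TNF (6.25 ng/ml). Supernatants were read at 492 nm following trichloroacetic acid and p-dimethylaminobenzaldehyde treatment, against 0–100 μM standards.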

Structure (SMILES)	kynurenine production
COc1ccc(CC2c3cc(OC)c(OC)cc3CCN2C)cc1OC (stereo not given) [Laudanosine] (compound dose: 10 uM)	0.52 ± 0.037
C[C@]1(C(=O)O)CCC[C@]2(C)c3cc(O)ccc3CC[C@@H]12 [Podocarpic acid] (compound dose: 10 uM)	0.852 ± 0.12
COc1cc2c(c(OC)c1OC)-c1ccc(OC)c(=O)cc1[C@@H](NC(C)=O)CC2 [Colchicine] (compound dose: 10 uM)	0.234 ± 0.046
CC(C)=CCC[C@](C)(O)[C@H]1CC[C@]2(C)[C@@H]1[C@H](O)C[C@@H]1[C@@]3(C)CC[C@H](O[C@@H]4O[C@H](CO)[C@@H](O)[C@H](O)[C@H]4O)C(C)(C)[C@@H]3CC[C@]12C [Ginsenoside Rh2] (compound dose: 10 uM)	0.84 ± 0.19
COc1cc2c3cc1Oc1cc(ccc1O)C[C@@H]1c4c(cc(OC)c(O)c4Oc4ccc(cc4)C[C@H]3N(C)CC2)CCN1C [Curine] (compound dose: 10 uM)	0.389 ± 0.026
CC(C)[C@]12CC(=O)[C@H](C)[C@H]1C2 [α-Thujone] (compound dose: 10 uM)	0.947 ± 0.21
CC(C)=CCC[C@H](C(=O)O)[C@H]1CC[C@]2(C)C3=C(CC[C@@]12C)[C@@]1(C)CCC(=O)C(C)(C)[C@H]1CC3 [β-Elemonic acid] (compound dose: 10 uM)	1.161 ± 0.0012
O=C(O)c1ccc(=O)[nH]c1 [6-hydroxypyridine-3-carboxylic acid] (compound dose: 10 uM)	0.821 ± 0.09
CN1[C@@H]2CC[C@H]1C[C@@H](OC(=O)[C@H](CO)c1ccccc1)C2 [Hyoscyamine hydrobromide] (compound dose: 10 uM)	0.743 ± 0.061
CC(C)=CCC[C@@](C)(O)[C@H]1CC[C@]2(C)[C@@H]1[C@H](O)C[C@@H]1[C@@]3(C)CC[C@H](O)C(C)(C)[C@@H]3[C@@H](O[C@@H]3O[C@H](CO)[C@@H](O)[C@H](O)[C@H]3O)C[C@]12C [(20R)-Ginsenoside Rh1] (compound dose: 10 uM)	0.887 ± 0.031
CCCCCCCCCCCCCC(=O)O[C@@H]1[C@@H](C)[C@@]2(O)[C@@H](C=C(CO)C[C@]3(O)C(=O)C(C)=C[C@@H]23)[C@@H]2C(C)(C)[C@]12OC(C)=O [12-O-tetradecanoyl phorbol-13-acetate] (compound dose: 10 uM)	0.858 ± 0.021
O=C([O-])c1ccc[n+]([C@@H]2O[C@H](CO)[C@@H](O)[C@H]2O)c1 [Nicotinic acid riboside] (compound dose: 10 uM)	0.364 ± 0.35
C[C@@]1(C(=O)O)CC[C@]2(C)CC[C@]3(C)C4=CC(=O)c5c(cc(O)c(O)c5C=O)[C@]4(C)CC[C@@]3(C)[C@@H]2C1 [Demethylzeylasteral] (compound dose: 10 uM)	0.294 ± 0.022
C/C=C(/C)C(=O)O[C@H]1[C@@H]2[C@H](C)C(=O)O[C@@H]2C[C@@H](C)[C@@H]2C=CC(=O)[C@]21C [Brevilin A] (compound dose: 10 uM)	0.132 ± 0.017
C=C1CC[C@H]2[C@@H](/C=C(\C)C(=O)[C@@]3(OC(C)=O)C[C@H](C)[C@H](OC(=O)c4ccccc4)[C@@H]3[C@H]1OC(C)=O)C2(C)C [5,15-Diacetyl-3-benzoyllathyrol] (compound dose: 10 uM)	0.94 ± 0.14
C=C[C@@H]1C2=CCOC(=O)C2=CO[C@H]1O[C@@H]1O[C@H](CO)[C@@H](O)[C@H](O)[C@H]1O [Gentiopicroside] (compound dose: 10 uM)	0.904 ± 0.09
COc1ccc2c(c1O)-c1c(O)c(OC)cc3c1[C@H](C2)N(C)CC3 [Corytuberine] (compound dose: 10 uM)	0.889 ± 0.11
C=C1CC[C@H]2[C@@H](/C=C(\C)C(=O)[C@@]3(O)C[C@H](C)[C@H](O)[C@@H]3[C@@H]1O)C2(C)C [Lathyrol] (compound dose: 10 uM)	0.849 ± 0.095
C=C1[C@H](OC(=O)c2ccccc2)C[C@H]2[C@@H](/C=C(\C)C(=O)[C@@]3(OC(C)=O)C[C@H](C)[C@H](OC(=O)c4ccccc4)[C@@H]3[C@H]1OC(C)=O)C2(C)C [Euphorbia Factor L2] (compound dose: 10 uM)	0.5 ± 0.15
C/C=C(/C)C(=O)O[C@H]1C(C)=C[C@]23C(=O)[C@@H](C=C(C)[C@@H](O)[C@]12O)[C@H]1[C@@H](C[C@H]3C)C1(C)C [20-Deoxyingenol 3-angelate] (compound dose: 10 uM)	0.8582 ± 0.0053
